Measured values: ChEMBL document CHEMBL1157539, “Thousands of chemical starting points for antimalarial lead identification” (Nature, 2010)
Over roughly 13,000 compounds, “IFI” has its median near 4; the highest 2% begin near 17. Many of the other results were omitted from the sample, so the highest values are more common in it than they were.

assay: GSK_TCMDC: Inhibition Frequency Index (IFI). The number of non-kinase HTS assays where a compound showed > 50 % inhibition, expressed as a percentage of the number of such assays in which the compound was tested; assay type: functional

SMILES	IFI [%]
CCCCCCCN(CCCCCCC)CCCC(=O)Nc1ccnc2ccc(OC)cc12	7.87
COc1c(C2CCN(CCCCNC(=O)c3ccc(-c4ccc(Cl)cc4)c(O)c3)CC2)ccc2c1CCCC2	9.09
CNCCCNCc1ccc(-c2ccc(F)c(Cl)c2)o1	2.78
O=S(=O)(NCCN1CCCC1)c1ccc(-c2cccc(CNCCc3cccs3)c2)cc1	9.52
COc1ccc(CCNc2nc(NCc3ccccc3)c3cc(OC)c(OC)cc3n2)cc1OC	5.84
CCCCOc1ccc(CNCCCCCCNCc2ccc(OCCCC)c3ccccc23)c2ccccc12	17.8
COc1ccc(CCNCCCCCCNCCc2cccc([N+](=O)[O-])c2)cc1OC	0
O=C(CCC1CCCCC1)NCCNc1cccc2ccccc12	1.47
Nc1nc(N)c2cc(NC(=O)c3ccc(Cl)c(Cl)c3)ccc2n1	15.9
CCCCSc1ccc(CNCCCCCCNCc2ccc(SCCCC)c3ccccc23)c2ccccc12	14.8
O=C(Nc1ccc(C(F)(F)F)cc1)c1ccc(S(=O)(=O)NC2CCN(CC3CCCCC3)CC2)cc1	2.41
CO/C(=C\C=C\c1cc2cc(Cl)c(Cl)cc2[nH]1)C(=O)NCCCN1CCN(c2cccc(Cl)c2)CC1	8.27
CC(C)Cc1cn(-c2nc(-c3nc4ccccc4[nH]3)cs2)c2ccncc12	4.94
CN(C)c1ccc(CN2CCC(NC(=O)c3ccc(-c4ccc(N(C)C)cc4)s3)CC2)cc1	15.5
Cc1cc(-c2cc(Cl)ccc2Cl)no1	0
CC1(C)NC(N)=NC(=N)N1OCCSCc1cc(Cl)sc1Cl	4.93
Cc1nc(C)c(-c2ccc(Oc3ccc(Cl)cc3Cl)cc2)c(O)c1Br	1.52
O=C(NCCc1ccccc1)N(Cc1ccccc1-c1ccc(CNCCc2ccccc2)cc1)C1CCN(Cc2ccccc2)CC1	7.86
COc1ccccc1CCCN1C(=O)C(c2ccccc2)(c2ccccc2)N=C1N	22.3
N=C(NCCCCC1CCCCC1)c1cccc(C(=N)NCCCCC2CCCCC2)n1	19.9
CN(C)c1ccc(CN2CCC(NC(=O)c3ccc(-c4cccc(Cl)c4)s3)CC2)cc1	17.9
O=C(Cc1ccc(-c2ccccc2)cc1)N[C@H]1CCN(Cc2ccc(OCCCN3CCCCC3)cc2)C1	7.53
CCCCCCN(CCCCCC)CC(O)c1c(OC)ccc2ccccc12 (stereo not given)	5.93

SMILES	IFI [%]
CCCCNCc1ccc(-c2nc(CN(CCCn3ccnc3)C(=O)C3COc4ccccc4O3)cs2)cc1 (stereo not given)	4.93
N#Cc1ccc(CNCCCCCCNCc2ccc(C#N)c3ccccc23)c2ccccc12	7.04
COc1ccc(CCNCCCCCCNCCc2ccc(Cl)c3ccccc23)cc1OC	9.42
CN(C)c1c(CNCCCCCCNCc2ccc3ccccc3c2N(C)C)ccc2ccccc12	15.7
COc1ccc(-c2cccc(NC(=O)c3cccc(Cl)c3)c2)cc1CN1CCNCC1	6.93
COc1ccc(NC(=O)Nc2ccc(Nc3nc(C)cc(N4CCCC4)n3)cc2)cc1	11.8
O=C(/C=C/c1ccc(Cl)c(Cl)c1)NCCCCCCN1CCN(C(=O)Nc2ccc(C(F)(F)F)cc2)CC1	7.03
C=C(C)Cn1cc(C2CCN(CCN3CCC(CNC(=O)c4ccc(-c5ccc(C#N)cc5)cc4)CC3)CC2)c2ccccc21	10.9
CN1CCN(CCCN(Cc2cccc(-c3ccc(CNCCc4ccccc4)cc3)c2)C(=O)c2cccs2)CC1	11.3
Cc1cc(N)nc2ccc(-c3ccc(CN)cc3)cc12	4.83
CCOc1cc(CNCCCCCCNCc2cc(OCC)c(OCC)c3ccccc23)c2ccccc2c1OCC	18.8
CN1CCCN(c2ccnc3cc4c(cc23)N(C(=O)c2ccc(Cl)cc2Cl)CC4)CC1	0.72
O=C(/C=C/c1ccc(Cl)c(Cl)c1)N1CCN(C(=O)Nc2ccc(F)c(Cl)c2)CC1	15.2
O=C(Nc1ccc(C(F)(F)F)cc1)N[C@H]1CCN(CCCCCNC(=O)C2CC2c2ccc(Cl)c(Cl)c2)C1 (stereo not given in full)	16.8
Cc1ccc(Nc2nccc(NCC(O)c3cccc(F)c3)n2)cc1 (stereo not given)	9.71
COc1cccc2c(NN=Cc3cccc(Cl)c3)ccnc12	3.62
O=C(/C=C/c1ccc(Cl)c(Cl)c1)NCCCCCN1CCCC(CNC(=O)Nc2ccc(C(F)(F)F)cc2)C1 (stereo not given)	17.7
CCC(=O)NC(c1ccco1)c1cc(Cl)c2cccnc2c1O (stereo not given)	4.35
CCN(CC)CCN(Cc1ccc(-c2ccc(C(F)(F)F)cc2)cc1)C(=O)Cn1c(CCc2cccc(F)c2F)cc(=O)cc1-c1ccccc1	11.3
CC(C)c1ccc(CN2CCC(NC(=O)c3ccc(-c4cccc(F)c4)s3)CC2)cc1	17.2
Cc1ccc(-c2nn3c(O)c4c(nc3c2C)CCCC4)cc1	0.88
CCCc1cc(=O)[nH]c(-n2nc(C)cc2NC(=O)C(CC)c2ccccc2)n1 (stereo not given)	18.5
CN(C)CCN(C)Cc1ccc(-c2ccc3c(Nc4ccc(F)cc4Cl)ccnc3c2)o1	9.86

SMILES	IFI [%]
Cc1cc(N2CCCC2)nc(Nc2ccc(NC(=O)Nc3ccccc3)cc2)n1	16.2
COc1ccc2nc(C)cc(NCc3cccc4ccccc34)c2c1	1.46
CC(C)c1ccc(CN2CCC(NC(=O)c3ccc(-c4cccc(Cl)c4)s3)CC2)cc1	12.1
C[C@H](Cc1ccc(S(=O)(=O)c2ccc(C[C@@H](C)NC[C@H](O)c3cccc(Cl)c3)cc2)cc1)NC[C@H](O)c1cccc(Cl)c1	22.7
Cc1cc(N[C@@H](Cc2ccccc2)C(=O)NC2CCCC2)nc(NCC2CCCCC2)n1	26.2
CN(C)CCCOc1ccc(CCNCc2cccc(Oc3ccc(Cl)cc3)c2)cc1	7.97
Cc1ccc(Nc2nccc(NCC(O)c3cccc(C)c3)n2)cc1 (stereo not given)	18.4
CC1(C(=O)Nc2ccc([N+](=O)[O-])cc2O)CC2c3ccccc3C1c1ccccc12 (stereo not given)	17.4
COc1ccc(CCNCCCCCCNCCc2ccc(OC)c(OC)c2Cl)c(Cl)c1OC	2.94
CC(CNC(=N)c1cccc(C(=N)NCC(C)Oc2cccc(C3CCCCC3)c2)n1)Oc1cccc(C2CCCCC2)c1 (stereo not given)	17.7
COc1ccc2c(NN=Cc3ccccc3F)ccnc2c1	3.52
COc1cc(CNCCCCCCNCc2cc(OC)cc3ccccc23)c2ccccc2c1	10.1
CC(Cc1ccc(OCCN2CCN(c3cccc(Cl)c3)CC2)cc1)NCC(O)c1cccc(Cl)c1 (stereo not given)	16.4
CC(Cc1ccc(OCCN2CCN(c3ccccc3)CC2)cc1)NCC(O)c1cccc(Cl)c1F (stereo not given)	12
COc1ccc2nccc([C@@H](O)CN3CCC(NCCOc4ccc(F)cc4F)CC3)c2c1	1.59
Cc1ccc(CCC(C)NCC(O)c2cccc(Cl)c2)cc1 (stereo not given)	2.96
O=C(/C=C/c1ccc(Cl)c(Cl)c1)N1CCN(C(=O)Nc2ccc(C(F)(F)F)cc2)CC1	22.1
Cc1cccc2nc(-c3cccc(-c4cccc(NC(=O)Cc5c[nH]cn5)c4)c3)[nH]c12	4.63
Cc1ccccc1CCNC(=O)c1ccc(N2CCN(c3ccncc3)CC2)nc1	2.08
FC(F)(F)COc1ccc(CCNCCCCNCCc2ccc(OCC(F)(F)F)c3ccccc23)c2ccccc12	20.3
CN(C)c1ccc(-c2ccc(C(=O)NC3CCN(Cc4cccc(C(F)(F)F)c4)CC3)s2)cc1	11.1
Cc1cccc(NC(=O)Nc2cccc(-c3ccc(-c4nc5cc(C(F)(F)F)ccc5[nH]4)cc3)c2)c1	6.45
Cc1cccc2nc(-c3cccc(-c4ccc(NC(=O)C(C)CN(C)C)cc4)c3)[nH]c12 (stereo not given)	5.45

SMILES	IFI [%]
CC1(C)NC(N)=NC(=N)N1OCc1cccs1	1.43
O=C(Nc1ccc(C(F)(F)F)cc1)c1cc(Br)cnc1NCCCn1ccnc1	1.67
Cc1cc(=NN=Cc2ccc(Cl)cc2)c2cccc(C)c2[nH]1	1.45
COc1c(CCNCCCCNCCc2cc(Cl)c3ccccc3c2OC)cc(Cl)c2ccccc12	19
CC(C)Cc1cn(-c2nc(-c3nc4ccccc4[nH]3)cs2)c2cc(Cl)ccc12	1.18
COC(=O)c1ccc(CCC(C)NCC(O)c2cccc(Cl)c2)cc1 (stereo not given)	2.88
COc1ccc2c(=NN=Cc3ccc(OC)c4ccccc34)cc(C)[nH]c2c1	2.14
c1ccc(COc2ccc(C3CCCCC3)cc2)nc1	2.9
O=C(/C=C/c1ccc(Cl)c(Cl)c1)NCCCCCN1CCCC(CCCNC(=O)Nc2ccc(C(F)(F)F)cc2)C1 (stereo not given)	11.3
CN1CCN(CCCN(Cc2ccc(-c3ccc(CNCCc4ccccc4)cc3)cc2)C(=O)c2cccs2)CC1	9.03
CN(C)c1ccc(CN2CCC(NC(=O)c3ccc(-c4cccc(C(F)(F)F)c4)s3)CC2)cc1	17.2
COc1ccc(O)c(-c2sc(N=C(N)N)nc2-c2ccccc2)c1	8.09
CC(C)N1CCN(C(CN2CCN(CCCOc3ccccc3-c3ccccc3)CC2)c2ccc(F)cc2)CC1 (stereo not given)	13.5
Cc1cc(N[C@@H](Cc2ccccc2)C(=O)NC2CCCC2)nc(Nc2ccccc2)n1	7.32
N=C(NCCc1c[nH]c2ccccc12)NCc1ccccc1Cl	4.32
COc1cccc(-c2csc(C(=O)NCC3CCN(Cc4ccc(C(C)C)cc4)C3)c2)c1 (stereo not given)	8
CCN(CC)CCCNC(=O)/C(=C/C=C/c1cc2cc(Cl)c(Cl)cc2[nH]1)OC	8.46
O=C(NC1CCN(Cc2ccc3c(c2)OCCO3)CC1)c1ccc(-c2cccc(C(F)(F)F)c2)s1	22
COc1cc(NC(=O)Nc2ccc(Br)cc2C(=O)Nc2ccc(Br)cc2)cc(OC)c1OC	1.55
COc1cc2nc(NCCc3cccc(Cl)c3)nc(NCc3ccccc3)c2cc1OC	17.1
CC(=O)Nc1ccc(CN2CCC(NC(=O)c3ccc(-c4cccc(C(F)(F)F)c4)s3)CC2)cc1	10.3
